From PubChem BioAssay
Values joined by “and” are separate entries in the source; they are usually repeats but may differ in a detail not shown here. Equal entries are not always repeated. A number with no mark means an inactive call. Active and inactive are the calls of the source.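 How the source made its calls, unless noted: active means mean inhibition above 46.68%, the untreated control wells mean plus 3 SD; inactive means the rest.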

What was measured:
[1] = target: Nuclear receptor coactivator 1 (Homo sapiens) (UniProt Q15788); assay: SRC1 coactivator transcriptional activity inhibitors, confirmation, cell-based, luminescence, quadruplicate (AID 588820); conditions: HEK293 GAL4-SRC1 luciferase reporter, at 3.6 µM, stronger effect = higher value;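 further: 0% = DMSO wells and 100% = gossypol 36 µM treated wells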
[2] = VP16 transactivation inhibitors, counter-screen for SRC1 inhibitor project, cell-based, luminescence, high throughput (AID 588824; in the data active means inhibition above about 25%); conditions: cell-based VP16 transactivation luciferase luminescence; at 3.6 µM; stronger effect = higher value
[3] = target: Nuclear receptor coactivator 3 (Homo sapiens) (UniProt Q9Y6Q9); assay: SRC3 coactivator transcriptional activity inhibitors, confirmation, cell-based, luminescence, quadruplicate (AID 588792;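 active means mean inhibition over 43.08%, the solvent-only control mean plus 3 SD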;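 further: 0% = DMSO treated cells and 100% = gossypol at 36 µM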); conditions: HEK293 GAL4-SRC3 luciferase reporter, at 3.6 µM, stronger effect = higher value
[4] = system: transactivating tegument protein VP16 (Human herpesvirus 1), Gal4-VP16 luciferase reporter; assay: VP16 transactivation inhibitors, counter-screen for SRC3 inhibitor project, cell-based, luminescence, high throughput (AID 588794; in the data active means inhibition above about 30%); conditions: mammalian cells, VP16-driven luciferase reporter luminescence; at 3.6 µM; stronger effect = higher value
[5] = StAR promoter reporter inhibitors, counter-screen for LRH-1 inverse agonist project, cell-based, luminescence, high throughput (AID 651611; in the data active means inhibition above about 28%); conditions: StAR promoter luciferase reporter counterscreen, at 3.6 µM, stronger effect = higher value
[6] = target: Nuclear receptor subfamily 5 group A member 2 (Homo sapiens) (UniProt O00482); assay: LRH-1 (NR5A2) inverse agonists, retest, confirmation, cell-based, luminescence (AID 651613; in the data active means inhibition above about 42%;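 further: HEK293T cells co-transfected with LRH-1 and StAR promoter luciferase reporter; 0% = vehicle wells and 100% = parental cells lacking receptor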); conditions: cell-based LRH-1 luciferase reporter, inverse agonism; at 3.6 µM; stronger effect = higher value
[7] = target: Steroidogenic factor 1 (Homo sapiens) (UniProt Q13285); assay: SF1 (NR5A1) inverse agonists, counter-screen for LRH-1 inverse agonist project, cell-based, luminescence, high throughput (AID 651614; in the data active means inhibition above about 44%;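 further: cells cotransfected with StAR promoter reporter and SF1 expression vector; 0% = vehicle on cells with receptor and 100% = vehicle on cells lacking receptor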); conditions: cell-based SF1 luciferase reporter, at 3.6 µM, stronger effect = higher value
[8] = VP16 transactivation reporter inhibitors, counter-screen for LRH-1 inverse agonist project, cell-based, luminescence, high throughput (AID 651615; in the data active means inhibition above about 33%); conditions: Gal4-VP16 luciferase reporter cells, at 3.6 µM, stronger effect = higher value
[9] = system: transactivating tegument protein VP16 (Human herpesvirus 1); assay: VP16 transactivation reporter inhibitors, counter-screen for SRC2 inhibitor project, cell-based, luminescence, single concentration (AID 652007; in the data active means inhibition above about 36%); conditions: cell-based VP16 transactivation luciferase reporter, at 8.9 µM, stronger effect = higher value
[10] = target: Nuclear receptor coactivator 2 (Homo sapiens) (UniProt Q15596); assay: SRC2 coactivator transcriptional activity inhibitors, confirmation, cell-based, luminescence, HEK293, triplicate (AID 652008;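 active means mean inhibition above 46.5%, the solvent-only control mean plus 3 SD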;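 further: 0% = DMSO-treated cells and 100% = Gossypol at 36 µM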); conditions: HEK293 GAL4-SRC2 luciferase reporter, at 8.9 µM, stronger effect = higher value

Sequence of Nuclear receptor coactivator 3 (Homo sapiens) (Q9Y6Q9 whole entry, looked up, the tested form may be a part): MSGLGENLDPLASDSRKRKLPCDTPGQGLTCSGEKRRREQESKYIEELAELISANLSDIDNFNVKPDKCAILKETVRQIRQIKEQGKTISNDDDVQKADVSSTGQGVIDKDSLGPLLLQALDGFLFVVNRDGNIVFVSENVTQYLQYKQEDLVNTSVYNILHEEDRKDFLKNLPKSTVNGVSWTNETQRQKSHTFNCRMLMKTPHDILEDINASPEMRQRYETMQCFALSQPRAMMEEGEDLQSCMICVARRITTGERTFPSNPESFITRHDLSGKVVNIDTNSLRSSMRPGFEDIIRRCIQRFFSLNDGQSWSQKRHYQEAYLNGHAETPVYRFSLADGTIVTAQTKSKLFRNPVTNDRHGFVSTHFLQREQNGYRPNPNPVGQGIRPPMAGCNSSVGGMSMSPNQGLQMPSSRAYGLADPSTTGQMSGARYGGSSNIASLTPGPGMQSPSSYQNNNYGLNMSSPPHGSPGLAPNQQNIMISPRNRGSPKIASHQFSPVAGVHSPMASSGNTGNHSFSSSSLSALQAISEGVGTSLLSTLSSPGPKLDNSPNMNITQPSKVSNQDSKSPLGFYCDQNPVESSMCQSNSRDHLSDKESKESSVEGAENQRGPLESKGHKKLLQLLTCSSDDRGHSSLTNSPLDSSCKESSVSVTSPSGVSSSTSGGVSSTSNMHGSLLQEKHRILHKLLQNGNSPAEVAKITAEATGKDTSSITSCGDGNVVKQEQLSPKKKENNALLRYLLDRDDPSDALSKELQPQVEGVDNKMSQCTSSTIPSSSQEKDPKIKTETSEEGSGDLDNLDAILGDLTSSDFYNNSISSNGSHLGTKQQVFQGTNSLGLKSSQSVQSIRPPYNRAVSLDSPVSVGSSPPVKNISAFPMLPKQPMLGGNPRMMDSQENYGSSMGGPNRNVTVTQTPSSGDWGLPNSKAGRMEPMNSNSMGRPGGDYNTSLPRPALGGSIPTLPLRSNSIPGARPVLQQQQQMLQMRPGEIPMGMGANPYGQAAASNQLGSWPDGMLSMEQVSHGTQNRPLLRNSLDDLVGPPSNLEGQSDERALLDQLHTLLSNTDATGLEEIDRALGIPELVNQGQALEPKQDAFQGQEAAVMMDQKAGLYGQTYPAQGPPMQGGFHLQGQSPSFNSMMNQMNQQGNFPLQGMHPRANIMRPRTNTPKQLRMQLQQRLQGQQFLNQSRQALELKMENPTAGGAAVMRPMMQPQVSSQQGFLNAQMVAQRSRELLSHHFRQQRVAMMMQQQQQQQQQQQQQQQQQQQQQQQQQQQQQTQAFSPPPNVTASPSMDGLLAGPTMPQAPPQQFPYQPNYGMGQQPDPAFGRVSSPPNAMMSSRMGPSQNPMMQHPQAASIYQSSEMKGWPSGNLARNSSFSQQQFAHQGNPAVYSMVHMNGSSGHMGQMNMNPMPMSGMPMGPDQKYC
Sequence of Nuclear receptor subfamily 5 group A member 2 (Homo sapiens) (O00482 whole entry, looked up): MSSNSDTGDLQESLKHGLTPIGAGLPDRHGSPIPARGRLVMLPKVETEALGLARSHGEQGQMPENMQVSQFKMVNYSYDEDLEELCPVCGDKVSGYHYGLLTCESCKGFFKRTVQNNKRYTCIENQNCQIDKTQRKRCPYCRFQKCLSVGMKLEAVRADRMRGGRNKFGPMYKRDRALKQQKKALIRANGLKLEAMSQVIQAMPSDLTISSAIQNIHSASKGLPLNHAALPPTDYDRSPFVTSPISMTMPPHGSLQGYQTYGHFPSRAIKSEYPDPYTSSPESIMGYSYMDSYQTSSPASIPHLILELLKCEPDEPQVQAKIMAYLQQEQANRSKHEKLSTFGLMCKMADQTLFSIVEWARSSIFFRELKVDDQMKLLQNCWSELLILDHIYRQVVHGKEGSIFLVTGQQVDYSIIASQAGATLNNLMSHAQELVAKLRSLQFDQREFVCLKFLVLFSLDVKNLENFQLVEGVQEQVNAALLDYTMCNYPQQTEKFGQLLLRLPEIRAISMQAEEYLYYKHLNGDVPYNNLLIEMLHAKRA
Sequence of Steroidogenic factor 1 (Homo sapiens) (Q13285 whole entry, looked up, the tested form may be a part): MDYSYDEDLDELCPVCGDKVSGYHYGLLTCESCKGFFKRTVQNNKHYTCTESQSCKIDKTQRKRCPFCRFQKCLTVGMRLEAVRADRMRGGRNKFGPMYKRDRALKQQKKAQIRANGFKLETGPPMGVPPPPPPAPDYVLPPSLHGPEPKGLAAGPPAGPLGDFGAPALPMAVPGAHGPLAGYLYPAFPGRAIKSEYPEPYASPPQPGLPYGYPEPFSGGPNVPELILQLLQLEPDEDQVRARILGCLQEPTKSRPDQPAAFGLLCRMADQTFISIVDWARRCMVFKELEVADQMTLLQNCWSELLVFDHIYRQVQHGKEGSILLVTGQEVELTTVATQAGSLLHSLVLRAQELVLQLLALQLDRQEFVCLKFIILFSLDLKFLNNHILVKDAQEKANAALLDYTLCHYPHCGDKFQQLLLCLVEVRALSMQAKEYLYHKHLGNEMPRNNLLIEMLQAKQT
Sequence of Nuclear receptor coactivator 1 (Homo sapiens) (Q15788 whole entry, looked up, the tested form may be a part): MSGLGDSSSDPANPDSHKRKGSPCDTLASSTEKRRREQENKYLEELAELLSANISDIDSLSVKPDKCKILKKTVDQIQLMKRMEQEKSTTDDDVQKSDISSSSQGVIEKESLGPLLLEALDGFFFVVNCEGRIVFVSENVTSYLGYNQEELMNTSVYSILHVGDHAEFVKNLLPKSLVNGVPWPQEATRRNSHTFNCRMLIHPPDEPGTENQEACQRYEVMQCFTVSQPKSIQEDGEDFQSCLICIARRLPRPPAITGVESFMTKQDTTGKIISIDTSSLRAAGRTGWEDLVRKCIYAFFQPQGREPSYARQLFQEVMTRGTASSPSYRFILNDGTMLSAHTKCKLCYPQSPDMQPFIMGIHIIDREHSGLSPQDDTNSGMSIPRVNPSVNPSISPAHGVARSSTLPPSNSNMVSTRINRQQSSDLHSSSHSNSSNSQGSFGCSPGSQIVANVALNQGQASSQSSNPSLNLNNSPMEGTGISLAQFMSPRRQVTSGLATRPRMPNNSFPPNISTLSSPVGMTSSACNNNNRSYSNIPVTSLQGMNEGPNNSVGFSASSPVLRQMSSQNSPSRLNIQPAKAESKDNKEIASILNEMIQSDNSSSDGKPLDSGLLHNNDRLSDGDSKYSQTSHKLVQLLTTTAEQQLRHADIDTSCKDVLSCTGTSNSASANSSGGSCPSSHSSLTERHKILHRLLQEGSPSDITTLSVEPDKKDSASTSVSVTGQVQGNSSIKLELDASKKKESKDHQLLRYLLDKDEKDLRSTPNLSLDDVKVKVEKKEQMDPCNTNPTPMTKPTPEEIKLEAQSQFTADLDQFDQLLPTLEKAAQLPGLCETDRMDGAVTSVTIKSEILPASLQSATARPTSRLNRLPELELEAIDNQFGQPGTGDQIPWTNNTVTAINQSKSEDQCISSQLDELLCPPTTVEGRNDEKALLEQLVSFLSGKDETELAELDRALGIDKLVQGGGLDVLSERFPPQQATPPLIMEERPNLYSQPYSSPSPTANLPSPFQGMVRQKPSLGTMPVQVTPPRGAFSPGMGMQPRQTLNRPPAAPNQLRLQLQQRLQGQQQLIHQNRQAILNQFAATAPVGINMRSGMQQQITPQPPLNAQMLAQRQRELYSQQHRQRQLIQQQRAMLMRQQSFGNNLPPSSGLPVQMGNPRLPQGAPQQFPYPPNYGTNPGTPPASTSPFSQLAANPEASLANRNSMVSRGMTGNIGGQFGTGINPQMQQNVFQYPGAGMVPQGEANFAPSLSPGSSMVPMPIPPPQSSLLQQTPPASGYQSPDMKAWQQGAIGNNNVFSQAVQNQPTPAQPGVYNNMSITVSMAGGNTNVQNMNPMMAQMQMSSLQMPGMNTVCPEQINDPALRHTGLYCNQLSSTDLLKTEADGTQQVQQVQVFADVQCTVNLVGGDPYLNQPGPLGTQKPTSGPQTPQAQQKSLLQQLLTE

For `CCC(c1nnnn1-c1ccc2c(c1)OCCO2)N1CCC(n2c(=O)[nH]c3ccccc32)CC1` (stereo not drawn), which inhibition [1] is on record?
The inhibition was -22%.

And the inhibition [2]?
Its inhibition is 9.85%.

Which inhibition [3] does the source give for `CCCOC(=O)c1ccc(-[n+]2c(-c3ccccc3)cc(-c3ccccc3)cc2-c2ccccc2)cc1` here?
Its inhibition is 44.1% (active).

And the inhibition [4]?
Its inhibition is 65.5% (active).

And the inhibition [5]?
The inhibition was 64.9% (active).

What about the inhibition [6] of the same compound?
Its inhibition is 110% (active).

What about the inhibition [7] of the same compound?
Its inhibition is 88.8% (active).

And the inhibition [8]?
Its inhibition is 96.6% (active).

And the inhibition [9]?
Its inhibition is 31.1%.

What about the inhibition [10] of the same compound?
Its inhibition is 31.8%.

With `COc1cc2nc(CN3CC=C(c4ccccc4)CC3)[nH]c(=O)c2cc1OC` as the compound, how does the inhibition [3] read?
Its inhibition is 37.9%.

What about the inhibition [4] of the same compound?
The inhibition was 39.7% (active).

And the inhibition [5]?
The inhibition was 72.7% (active).

What about the inhibition [6] of the same compound?
Its inhibition is 97.1% (active).

What about the inhibition [7] of the same compound?
The inhibition was 77.1% (active).

And the inhibition [8]?
The inhibition was 73.8% (active).

And the inhibition [9]?
Its inhibition is -4.49%.

What about the inhibition [10] of the same compound?
The inhibition was 24.4%.

Which inhibition [3] does the source give for `COc1ccc(CN2Cc3cnnn3-c3ccccc3C2C#N)cc1` (stereo not drawn) here?
Its inhibition is 62.8% (active).

What about the inhibition [4] of the same compound?
The inhibition was 56.2% (active).

What about the inhibition [9] of the same compound?
The inhibition was 51.6% (active).

What about the inhibition [10] of the same compound?
The inhibition was 49.8% (active).

Which inhibition [1] does the source give for `COc1ccc(-n2nnnc2C(c2cccc(OC)c2OC)N2CCC(n3c(=O)[nH]c4ccccc43)CC2)cc1` (stereo not drawn) here?
Its inhibition is -18.7%.

And the inhibition [2]?
The inhibition was 3.33%.

For `CC(C)(O)/C=C/C(=O)C(C)(O)C1C(O)CC2(C)C3CC=C4C(C=C(O)C(=O)C4(C)C)C3(C)C(=O)CC12C` (stereo not drawn), which inhibition [3] is on record?
Its inhibition is 70.1% (active).

What about the inhibition [4] of the same compound?
The inhibition was 74% (active).

And the inhibition [5]?
Its inhibition is 66% (active).

And the inhibition [6]?
The inhibition was 79.3% (active).

And the inhibition [7]?
The inhibition was 78.9% (active).

And the inhibition [8]?
The inhibition was 86.1% (active).

And the inhibition [9]?
The inhibition was 62.2% (active).

What about the inhibition [10] of the same compound?
Its inhibition is 96.5% (active).

With `CCC(C)(C)n1nnnc1CN1CCC(n2c(C)nc3cc(C(F)(F)F)ccc32)CC1` as the compound, how does the inhibition [1] read?
Its inhibition is 17.3%.

What about the inhibition [2] of the same compound?
Its inhibition is -2.08%.

Which inhibition [1] does the source give for `COc1ccc(C(c2nnnn2Cc2ccccc2)N2CCC(n3c(=O)[nH]c4ccccc43)CC2)cc1` (stereo not drawn) here?
Its inhibition is -42.8%.

And the inhibition [2]?
Its inhibition is -11.4%.

What does the source list for `COc1ccc(-n2nnnc2C(c2cccc3ccccc23)N2CCC3(CC2)C(=O)NCN3c2ccccc2)cc1` (stereo not drawn)?
inhibition [1]: -1.91%; inhibition [2]: 5.57%

Which inhibition [3] does the source give for `CNC(=O)c1cccn(Cc2ccc(C(F)(F)F)cc2)c1=O` here?
The inhibition was 30.3%.

And the inhibition [4]?
Its inhibition is -34.3%.

And the inhibition [5]?
Its inhibition is 47.7% (active).

What about the inhibition [6] of the same compound?
The inhibition was 65.9% (active).

What about the inhibition [7] of the same compound?
Its inhibition is 54.3% (active).

And the inhibition [8]?
The inhibition was -78.8%.

What does the source list for `COC(=O)C1=C(c2ccc(-c3ccccc3)c(F)c2)C[C@@H]2CC[C@H]1N2C(=O)N1CCCCC1`?
inhibition [3]: 18.3%; inhibition [4]: 39% (active); inhibition [9]: 19.5%; inhibition [10]: 35.4%

For `CCN(CC)C(=O)c1ccc(NC(=O)c2ccc(-n3cncn3)c([N+](=O)[O-])c2)cc1`, which inhibition [1] is on record?
Its inhibition is -2.4%.

What about the inhibition [2] of the same compound?
Its inhibition is 5.45%.

With `Cc1cccc(-n2c(C)nc3ccccc3c2=O)c1C` as the compound, how does the inhibition [1] read?
Its inhibition is 2%.

And the inhibition [2]?
Its inhibition is 9.3%.

With `COC(=O)C1=C(c2ccc(-c3ccccc3)c(F)c2)C[C@@H]2CC[C@H]1N2C(=O)NC1CC1` as the compound, how does the inhibition [1] read?
Its inhibition is 15.1%.

And the inhibition [2]?
The inhibition was 25.6% (active).

Which inhibition [1] does the source give for `O=C(c1cn(Cc2ccccc2F)c2ncccc12)C(F)(F)F` here?
The inhibition was -9.15%.

What about the inhibition [2] of the same compound?
The inhibition was -0.44%.

With `C[C@H]1CCC[C@H](O)CCCCCc2cc(O)cc(O)c2C(=O)O1` as the compound, how does the inhibition [1] read?
The inhibition was -4.86%.

And the inhibition [2]?
The inhibition was 15.5%.

What does the source list for `COC(=O)c1ccc(NC(=O)CSc2nc3ccc(N4C(=O)C5C6C=CC(C6)C5C4=O)cc3s2)cc1` (stereo not drawn)?
inhibition [3]: -22.8%; inhibition [4]: -0.23%; inhibition [9]: 24.8%; inhibition [10]: -3.51%

With `O=c1[nH]c2ccccc2n1C1CCN(C(c2cccs2)c2nnnn2-c2ccc3c(c2)OCCO3)CC1` (stereo not drawn) as the compound, how does the inhibition [1] read?
The inhibition was -26.2%.

And the inhibition [2]?
The inhibition was 25.5% (active).

For `CCCCn1nnnc1C(CCSC)N1CCC(n2c(=O)[nH]c3ccccc32)CC1` (stereo not drawn), which inhibition [1] is on record?
The inhibition was -63.4%.

And the inhibition [2]?
The inhibition was 6.98%.

Which inhibition [1] does the source give for `CCC(c1nnnn1Cc1ccccc1)N1CCC(n2c(=O)[nH]c3ccccc32)CC1` (stereo not drawn) here?
Its inhibition is -50.1%.

And the inhibition [2]?
Its inhibition is 0.59%.

With `CC(=NNC(=S)N1CC2CCC(CC2)C1)c1nccs1` as the compound, how does the inhibition [1] read?
The inhibition was 62.2% (active).

What about the inhibition [2] of the same compound?
The inhibition was 74.4% (active).

Which inhibition [3] does the source give for `C[C@H]1CCC/C=C/[C@@H]2C[C@H](O)C[C@H]2[C@H](O)/C=C/C(=O)O1` here?
The inhibition was 70% (active) and 66.5% (active).

And the inhibition [4]?
Its inhibition is 76.2% (active) and 77.2% (active).

And the inhibition [5]?
Its inhibition is 77.6% (active) and 82% (active).

And the inhibition [6]?
Its inhibition is 82.1% (active) and 88.7% (active).

And the inhibition [7]?
Its inhibition is 75% (active) and 80.4% (active).

What about the inhibition [8] of the same compound?
Its inhibition is 78.7% (active) and 78.3% (active).

With `CC(=O)c1cn(Cc2ccccc2F)c2ccccc12` as the compound, how does the inhibition [1] read?
The inhibition was -1.96%.

What about the inhibition [2] of the same compound?
The inhibition was 35.7% (active).

With `COc1cccc2cc(-c3cc(=O)oc4ccc(OC(=O)N(C)C)cc34)oc12` as the compound, how does the inhibition [1] read?
Its inhibition is -17.6%.

What about the inhibition [2] of the same compound?
Its inhibition is -14.6%.

Which results are given for `CC(C)CNc1c2c(nc3ccccc13)CCC2`?
inhibition [1]: 7.81%; inhibition [2]: 17.3%

With `Cn1cc(NC(=O)CCl)cn1` as the compound, how does the inhibition [5] read?
The inhibition was 41% (active).

What about the inhibition [6] of the same compound?
Its inhibition is 61.9% (active).

What about the inhibition [7] of the same compound?
Its inhibition is 61.2% (active).

What about the inhibition [8] of the same compound?
Its inhibition is -18.7%.

With `N#CCCn1cc(C(=O)Nc2ccccc2Cl)c(-c2ccc([N+](=O)[O-])cc2)n1` as the compound, how does the inhibition [5] read?
The inhibition was 16.9%.

And the inhibition [6]?
The inhibition was 57.2% (active).

And the inhibition [7]?
The inhibition was 59.8% (active).

And the inhibition [8]?
Its inhibition is -6.5%.

Which inhibition [5] does the source give for `Cc1nn(Cc2ccccc2)c(C)c1C(=O)OCC(=O)Nc1ccccc1SCC#N` here?
The inhibition was -1.13%.

What about the inhibition [6] of the same compound?
The inhibition was 58.8% (active).

What about the inhibition [7] of the same compound?
Its inhibition is 52.9% (active).

What about the inhibition [8] of the same compound?
Its inhibition is 2%.

Which inhibition [5] does the source give for `CCOC(=O)[C@]12Cc3ccc(C)cc3[C@H]1N(C1CCCCC1)C(=O)c1cc(OC)ccc12` here?
Its inhibition is 77.2% (active).

What about the inhibition [6] of the same compound?
The inhibition was 104% (active).

What about the inhibition [7] of the same compound?
Its inhibition is 75.1% (active).

What about the inhibition [8] of the same compound?
Its inhibition is 91.8% (active).
